Out of some 220,000 compounds screened, about 830 (0.38%) were called active.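 Rule for the calls: active = compound inhibiting the enzyme by more than half at any dose during confirmatory dose-response retesting; inconclusive = strong single-dose inhibitors picked by rank but not retested; inactive = the rest.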 A selection follows. Results with a measured potency or affinity are listed apart.
target: Leucine aminopeptidase (Plasmodium falciparum (isolate 3D7)) (UniProt Q8IL11); assay: P. falciparum M17LAP inhibitors, primary screen, biochemical, fluorogenic H-Leu-NHMec substrate, 1536-well (AID 1619); conditions: recombinant M17LAP, H-Leu-NHMec fluorogenic kinetic assay; at 30 µM; stronger effect = higher value;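 note: plate controls were full reaction with DMSO carrier for no effect and no enzyme background for full effect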
Sequence (Q8IL11 whole entry, looked up): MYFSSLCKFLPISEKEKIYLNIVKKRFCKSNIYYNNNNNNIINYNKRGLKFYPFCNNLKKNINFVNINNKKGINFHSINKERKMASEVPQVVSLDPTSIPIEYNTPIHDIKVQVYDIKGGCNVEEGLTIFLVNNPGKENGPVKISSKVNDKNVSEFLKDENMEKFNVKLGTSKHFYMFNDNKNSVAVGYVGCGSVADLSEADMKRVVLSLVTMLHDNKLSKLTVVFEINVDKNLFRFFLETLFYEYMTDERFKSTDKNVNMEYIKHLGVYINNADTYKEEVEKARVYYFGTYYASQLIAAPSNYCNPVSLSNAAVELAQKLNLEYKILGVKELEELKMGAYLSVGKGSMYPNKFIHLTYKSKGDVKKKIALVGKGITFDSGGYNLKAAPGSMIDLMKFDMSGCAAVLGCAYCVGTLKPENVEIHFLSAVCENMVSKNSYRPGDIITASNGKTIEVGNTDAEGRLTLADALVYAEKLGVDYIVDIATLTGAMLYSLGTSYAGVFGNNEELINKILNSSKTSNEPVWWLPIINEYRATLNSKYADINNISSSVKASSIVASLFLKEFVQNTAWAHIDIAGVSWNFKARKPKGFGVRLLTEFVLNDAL

inhibition, inactive:
COc1ccc(CC(=O)O/N=C(\N)c2ccncc2)cc1 -0.41%
COc1ccc(-n2nc(C(=O)N3CCN(Cc4ccc5c(c4)OCO5)CC3)c3ccccc3c2=O)cc1 6.93%
Cc1nc(Nc2ccc(S(=O)(=O)N3CCCCC3C)cc2)c2nnn(Cc3ccccc3)c2n1 (stereo not given) 9.37%
COc1ccc(NC(=O)c2ccc(NCCN3C(=O)CCC3=O)c([N+](=O)[O-])c2)cc1 4.32%
COC(=O)c1ccccc1NC(=O)CSc1nc(O)c(-c2ccccc2)c(=O)[nH]1 5.3%
CSCC[C@@H](C(=O)O)N1Cc2ccccc2C1=O 5.39%
O=C(O)C(Cc1ccccc1)N1Cc2ccccc2C1=O (stereo not given) -1.49%
CCN(Cc1ccccc1)C(=O)Cn1c(=O)n(CC(=O)NCc2ccco2)c(=O)c2sccc21 -1.64%
CCN(C(=O)CSc1nnc2ccccn12)c1c(N)n(Cc2ccccc2)c(=O)[nH]c1=O 12.8%
COc1ccc(/C=C(\CC(=O)O)c2nc3ccccc3o2)cc1 48.7%
N#C/C(=C\c1ccc(Cl)cc1)c1nc2ccccc2o1 8.5%
COc1ccc(/C=C/C(=O)NCCC(=O)N2CCCN(C)CC2)cc1 0.13%
Fc1ccccc1Nc1nc(-c2ccncc2)nc2ccccc12 0.48%
Cc1cc(C(=O)NC(Cc2ccccc2)C(=O)O)c(C)o1 (stereo not given) -7.27%
CSCCC(NC(=O)c1cc(C(C)(C)C)oc1C)C(=O)O (stereo not given) 20.9%
O=C(C[n+]1ccc(/C=N/O)cc1)N(Cc1ccccc1)Cc1ccccc1 4.35%
COCCNC(=O)C(C)OC(=O)c1cc2sccc2n1C (stereo not given) 3.75%
Cn1cnnc1Sc1nc2ccccc2nc1NS(=O)(=O)c1ccccc1 53.8%
CC(=O)Nc1ccc(S(=O)(=O)Nc2nc3ccccc3nc2Sc2nncn2C)cc1 -11.7%
Cc1[nH]n(-c2cccc3ccccc23)c(=O)c1/C=N/NC(=O)c1cccc([N+](=O)[O-])c1 11.1%
CCSc1nnc(NC(=O)NC2CCCCC2)s1 -14.6%
CCSc1nnc(NC(=O)C2CC2c2ccccc2)s1 (stereo not given) 15%
CCSc1nnc(NC(=O)C2CCCCC2)s1 1.5%
CCSc1nnc(NC(=O)C2CCCCC2C(=O)O)s1 (stereo not given) 48.8%
CCOC(=O)c1cc(NC(=O)N(CC)C2CCCCC2)c(C)nc1C 1.12%
Cc1ccc(NC(=O)CSc2nc3c(c(=O)[nH]2)CN(Cc2ccc(F)cc2)CC3)cc1C -0.17%
Cc1cc(C)cc(NC(=O)CSc2nc3c(c(=O)[nH]2)CN(Cc2ccc(F)cc2)CC3)c1 13.5%
CSc1nc(=O)n(-c2ccccc2)c(C)c1C(C)=O 2.84%
COc1cccc(NC(=S)N(CCCN2CCCC(C)C2)Cc2cccs2)c1 (stereo not given) -0.27%
CCOC(=O)Nc1c2ccccc2nc2ccccc12 -87.5%
CCOC(=O)c1c(-c2ccccc2)oc2ccc(O)c(CN(C)C)c12 -6.67%
COc1ccc(CCNC(=O)C2CC(=O)N(CCc3ccc(C)cc3)C2)cc1OC (stereo not given) 5.63%
CCCn1c(SCC(=O)NC2CCCc3ccccc32)n[nH]c1=O (stereo not given) -0.96%
C=CCn1c(N)c(C(=O)N2CCN(C)CC2)sc1=S 14%
O=C(O)c1cccc(S(=O)(=O)Nc2ccc(O)c(Sc3nc4ccccc4s3)c2)c1 42.9%
O=C(O)c1ccc(S(=O)(=O)Nc2ccc(O)c(Sc3nc4ccccc4s3)c2)cc1 40.7%
CCOc1ccc(NC(=O)Nc2nnc(CC)s2)cc1 9.94%
CCOc1ccc(Nc2nc3ccccc3c(=O)s2)cc1 4.25%
COc1cccc(Nc2nc3ccc(OC)cc3s2)c1 14.2%
COc1cccc(Nc2ccc(Nc3cccc(OC)c3)nn2)c1 -1.13%
O=C(CSc1ccc(Cl)cc1)N1CCC(c2nc3ccccc3s2)CC1 1%
CCn1c(SCC(=O)N(C)c2c(N)n(Cc3ccccc3)c(=O)[nH]c2=O)nc2ccccc21 -11.8%
Cc1c(C(=O)NCc2ccccc2)c(-c2ccccc2)nn1-c1ccccc1 6.71%
O=C(COc1ccccc1Cl)N1CCN(c2ncccn2)CC1 5.76%
O=C(O)CSc1nc(C(F)(F)F)cc(=O)n1-c1ccccc1 -6.87%
COCCCNC(=O)c1ccc(Cn2c(=O)c3ccccc3n(CC(=O)NCc3ccco3)c2=O)cc1 -3.96%
CCN(CC)c1ccc(NC(=O)CSc2nc3ccccc3c(=O)n2-c2cc(S(=O)(=O)N(C)C)ccc2C)cc1 -13%
Clc1ccccc1Nc1ncnc2c1nnn2Cc1ccccc1 5.79%
CC(=O)Oc1ccc(C(=O)[C@H]2[C@H]3C(=O)N(c4ccc(C)cc4)C(=O)[C@H]3[C@@H]3C=CC=NN32)cc1 14.6%
c1ccc(CNc2ncnc3nc[nH]c23)cc1 45.1%
COc1ccccc1CNc1ncnc2nc[nH]c12 6.16%
COc1cc2c(cc1OC)CN(C(=S)Nc1ccc(Cl)cc1)CC2 1.81%
CC1CN(C(=O)N2CCOCC2)CCN1C(=O)N1CCOCC1 (stereo not given) -0.08%
CCOC(=O)c1cc(-c2csc(-c3ccc(C(F)(F)F)cc3)n2)on1 -0.99%
O=C(NCCCO)/C(=C\C=C\c1ccccc1)NC(=O)c1ccccc1Cl 18.5%
C=CCNC(=O)/C(=C\C=C\c1ccccc1)NC(=O)c1ccccc1Cl -0.22%
CCc1ccc(C(=O)CSc2nc3cc(S(=O)(=O)N4CCOCC4)ccc3n2CC)cc1 16.6%
O=C(CCSc1ccccc1)NCCSCc1ccco1 22.2%
Cc1oc2c(C)c(O)ccc2c(=O)c1-c1nncn1-c1ccccc1 5.69%
CCOC(=O)c1oc2c(C)c(O)ccc2c(=O)c1-c1nncn1-c1ccccc1 17.4%

Reference: PubChem BioAssay AID1619 (SRMLSC, 2009)
